Test results published in PubChem BioAssay (NCI).
This is part of a sample that, as a whole, favours compounds with a hit. Of some 83,000 tested, about 20% had one in any assay.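 Values shown are percent growth following 48 h exposure of cells in 96-well plates to a single concentration of compound; below 10 was considered active.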 Active and inactive are the calls of the source.

What was measured:
Assay in all cases: NCI-60 one-dose screen, 48 h (100 = growth as untreated, 0 = no growth, -100 = all killed)
Settings in all cases: 10 µM unless noted
[1] = system: NCI-H226 lung
[2] = system: NCI-H322M lung
[3] = system: HOP-62 NSCLC
[4] = system: NCI-H460 lung
[5] = system: HOP-92 NSCLC
[6] = system: NCI-H522 lung
[7] = system: A549/ATCC NSCLC
[8] = system: 786-0 renal
[9] = system: COLO 205 colon

Measured: growth

O=C1C(Cl)=C(Nc2ccc(S(=O)(=O)c3ccc(NC4=C(Cl)C(=O)c5ccccc5C4=O)cc3)cc2)C(=O)c2ccccc21
inactive: [1] 91.2% | [2] 64.5% | [3] 36.1% | [4] 37.2% | [7] 74% | [8] 26.4%
active: [5] -26.2% | [6] -67.4%

O=C(O)c1cccc2c1-c1ccc(Cl)cc1C2
inactive: [1] 100% | [2] 97.1% | [3] 106% | [4] 113% | [5] 112% | [6] 88.2% | [7] 105% | [8] 110% | [9] 114%

C=C(C)[C@@H]1CC[C@]2(/C=N/Nc3ccncc3)CC[C@]3(C)[C@H](CC[C@@H]4[C@@]5(C)CCCNC(C)(C)[C@@H]5CC[C@]43C)[C@@H]12
inactive: [1] 87.7% | [2] 102% | [3] 94.7% | [4] 86.6% | [5] 55.6% | [6] 94.8% | [7] 78% | [8] 99.8% | [9] 42.2%

Fc1ccc2nc(-c3cc(-c4ccc5c(c4)OCO5)n[nH]3)[nH]c2c1
inactive: [1] 66.1% | [2] 64.9% | [3] 75.5% | [4] 40.9% | [5] 64.9% | [6] 33.7% | [7] 60.1% | [8] 56.8%

Nc1nc2c(c(=O)[nH]1)C(c1ccc3c(c1)OCO3)C=C(C(=O)O)N2 (centres undefined)
inactive: [1] 115% | [2] 114% | [3] 115% | [4] 110% | [5] 117% | [6] 106% | [7] 99.2% | [8] 98.3% | [9] 119%

Brc1ccc(Cn2nnnc2-c2ccn(-c3ccccc3)n2)cc1
active: [6] -1.66%
inactive: [1] 62.8% | [2] 76.8% | [4] 73.8% | [5] 63.8% | [7] 67.8% | [8] 82.8% | [9] 96.6%

O=C1c2cc3c(cc2-c2c1c1ccc(Cl)cc1c(=O)n2C[C@H](O)[C@@H](O)[C@H](O)CO)OCO3
inactive: [2] 12.6% | [5] 12.4%
active: [1] -49.6% | [4] 0.505% | [6] -59.5% | [7] -75.8% | [8] 4.87% | [9] -16.6%

O=C(/C=C/c1cccc2ccccc12)Nc1ncc(Cc2ccccc2)s1
inactive: [1] 28.4% | [2] 12.5% | [3] 28.7% | [5] 70.3% | [6] 34.5% | [7] 19.5% | [8] 34.3% | [9] 12.1%
active: [4] 2.17%

O=C(CI)Nc1ccc(O)c2ccccc12
inactive: [2] 104% | [3] 46.9% | [4] 32.5% | [7] 64.8%
active: [1] -13.1% | [5] -24.8% | [6] -79.4% | [8] -22.5% | [9] -85.6%

CN1CCN(CCOc2ccc(-c3cnc4c(-c5cccc(F)c5)cnn4c3)cc2)CC1
active: [4] 1.99%
inactive: [1] 109% | [2] 89.8% | [3] 90% | [5] 24.8% | [6] 82% | [7] 49.4% | [8] 57% | [9] 32.4%

COc1ccc(NC(=O)c2ccoc2COc2ccccc2)cc1
inactive: [1] 98.8% | [2] 101% | [3] 100% | [4] 106% | [5] 88.8% | [6] 90.2% | [7] 102% | [8] 96.9% | [9] 110%

Cc1cc(Cl)c2c(N(C)C)cccc2n1
active: [6] -75.5%
inactive: [1] 101% | [2] 89.9% | [3] 102% | [4] 104% | [5] 115% | [7] 100% | [8] 102% | [9] 105%

C/C(=N\Nc1cc(C)c2ccccc2n1)c1ccccn1
inactive: [3] 15.1%
active: [1] -2.65% | [2] -2.12% | [4] -44.7% | [5] -13.9% | [6] -25.7% | [7] -0.781% | [8] -63.9% | [9] 3.41%

Cn1c(=O)c2c(ncn2CCC(=O)Nc2ccc(F)cc2)n(C)c1=O
inactive: [1] 109% | [2] 105% | [3] 92.6% | [4] 108% | [5] 95.5% | [6] 90.3% | [7] 89.5% | [8] 95.1% | [9] 108%

CCN1CCN(C(=O)[C@]23CCC(C)(C)C[C@H]2C2=CC[C@@H]4[C@@]5(C)CC/C(=N/O)C(C)(C)[C@@H]5CC[C@@]4(C)[C@]2(C)CC3)CC1
inactive: [1] 66.5% | [2] 86.1% | [3] 76.9% | [4] 72% | [5] 52.7% | [6] 45.2% | [7] 74% | [8] 57.5% | [9] 87.9%

O=C1CCC/C=C\C[C@H]2C=C(Cl)C(=O)/C2=C/C[C@H](CCCCC(F)(F)F)OC(=O)CCC/C=C\C[C@H]2C=C(Cl)C(=O)/C2=C/C[C@H](CCCCC(F)(F)F)O1
active: [1] -19.3% [7.5 µM] | [2] -36.9% [7.5 µM] | [3] -29.9% [7.5 µM] | [4] -33.2% [7.5 µM] | [5] -58.4% [7.5 µM] | [6] -62.2% [7.5 µM] | [7] -44.5% [7.5 µM] | [8] -55% [7.5 µM] | [9] -57.2% [7.5 µM]

CC(C)(C)c1cc(-n2c(-c3ccc(Cl)cc3)nc3cc(C(=O)Nc4ccc(Cl)cc4)ccc32)n[nH]1
inactive: [1] 73.9% | [2] 82% | [3] 83.6% | [4] 39.6% | [5] 38.1% | [6] 56.9% | [7] 51.1% | [8] 67.4% | [9] 51.8%

COc1ccc(-c2cc(=O)oc3ccc(Cl)cc23)cc1F
inactive: [1] 49.1% | [2] 46.9% | [3] 20.8% | [5] 33.6% | [7] 10.8% | [8] 25%
active: [4] 7.67% | [6] -27.8% | [9] -26.4%

CC1(C)C(=O)CC[C@]2(C)[C@H]3C(=O)C=C4[C@@H]5C[C@@](C)(C(=O)NCCNCCN)CC[C@]5(C)CC[C@@]4(C)[C@]3(C)CC[C@@H]12
inactive: [1] 96.8% | [2] 108% | [3] 94.1% | [4] 99.2% | [5] 66.2% | [6] 111% | [7] 97.6% | [8] 99.9%

CCC(=O)c1c(C)[nH]c(C)c1C
inactive: [1] 101% | [2] 94.6% | [4] 55.5% | [5] 107% | [6] 56.2% | [7] 86.2% | [8] 99.2% | [9] 89.4%

COC(=O)CNc1nc(N(C)O)nc(N(C)O)n1
inactive: [1] 61.3% | [2] 54.6% | [3] 34.2% | [4] 17.7% | [5] 35.2% | [6] 53.2% | [7] 46.5% | [8] 25.9% | [9] 12.7%

C#CCC(C)(O)/C=C/C1=C(C)CCCC1(C)C (centres undefined)
inactive: [1] 85.4% | [2] 99.4% | [3] 96.9% | [4] 103% | [5] 84% | [6] 75.5% | [7] 69.8% | [8] 92.6% | [9] 113%

Cc1ccc2[nH]cc(-c3nc(-c4cn(C)c5ncccc45)cs3)c2c1
inactive: [1] 74.2% | [2] 101% | [3] 105% | [4] 91.4% | [5] 74.6% | [6] 86.5% | [7] 75.5% | [8] 91.3% | [9] 97.9%

CCC1C(=O)COC1=O (centres undefined)
inactive: [1] 100% | [2] 104% | [3] 77.1% | [4] 105% | [5] 80.6% | [6] 77.7% | [7] 64.1% | [8] 101% | [9] 100%

CCc1nnc(NC(=O)c2ccoc2COc2ccccc2)s1
inactive: [1] 74.3% | [2] 86.9% | [3] 56.3% | [4] 27% | [5] 74.8% | [6] 38.6% | [7] 62.1% | [8] 72.2% | [9] 44.2%

COc1cc2c3c(c4c5ccccc5[nH]c4c2c(OC)c1OC)C(=O)N(O)C3=O
inactive: [1] 42.6% | [2] 37.4% | [3] 38% | [4] 26.9% | [5] 78.4% | [6] 45.7% | [7] 60.3% | [8] 69.6% | [9] 61.1%

CC(C)(C)n1cc(-c2ccnc(NCCCNS(=O)(=O)c3ccc(Cl)cc3)c2)c(-c2cccc(F)c2)n1
inactive: [1] 80.9% | [2] 98.5% | [3] 93% | [4] 59.4% | [5] 73.6% | [6] 84.2% | [7] 61.9% | [8] 71.4% | [9] 43.4%

COc1ccc(-c2nc3c(c(C)nn3-c3ccc(F)cc3)c(=O)[nH]2)cc1
inactive: [1] 33.1% | [2] 78.7% | [3] 58.8% | [4] 28.2% | [5] 91.8% | [6] 81.3% | [7] 45.9% | [8] 11% | [9] 74%

O=c1c(CNc2ccc(S(=O)(=O)Nc3nccs3)cc2)coc2ccccc12
inactive: [1] 96.1% | [2] 87.6% | [3] 98.7% | [4] 102% | [5] 80.1% | [6] 82.8% | [7] 95.5% | [8] 103% | [9] 119%

N#Cc1c(-c2ccco2)nc2c(c(-c3ccccc3)nn2-c2ccccc2)c1-c1ccc(O)cc1
inactive: [1] 73.3% | [2] 81.9% | [4] 49.8% | [5] 76.1% | [6] 19.3% | [7] 46.9% | [8] 59.1%
active: [3] -50% | [9] 3.62%
